ADAM17 inh: ADAM17 inhibition, QFRET primary screen | recombinant ADAM17, EDANS/DABCYL FRET peptide cleavage | inhibition, % at 6.95 µM | P78536 | 370,000 compounds, 0.83% hits;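 active means inhibition above the mean of compounds lying between control limits plus 3 SD, set per campaign, cut at about 8.5% in these data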
sPLA2-III inh: Blocks human group III sPLA2 activity; Q9NZ20; QFRET BODIPY PC-A2 liposome hydrolysis, fluorescence; inhibition, % at 12.2 µM; 370,000 compounds, 0.56% hits;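 active means inhibition above mean plus 3 SD of compounds lying within the high and low control bounds, cut at about 19% in these data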
Target sequence (Q9NZ20 whole entry, looked up): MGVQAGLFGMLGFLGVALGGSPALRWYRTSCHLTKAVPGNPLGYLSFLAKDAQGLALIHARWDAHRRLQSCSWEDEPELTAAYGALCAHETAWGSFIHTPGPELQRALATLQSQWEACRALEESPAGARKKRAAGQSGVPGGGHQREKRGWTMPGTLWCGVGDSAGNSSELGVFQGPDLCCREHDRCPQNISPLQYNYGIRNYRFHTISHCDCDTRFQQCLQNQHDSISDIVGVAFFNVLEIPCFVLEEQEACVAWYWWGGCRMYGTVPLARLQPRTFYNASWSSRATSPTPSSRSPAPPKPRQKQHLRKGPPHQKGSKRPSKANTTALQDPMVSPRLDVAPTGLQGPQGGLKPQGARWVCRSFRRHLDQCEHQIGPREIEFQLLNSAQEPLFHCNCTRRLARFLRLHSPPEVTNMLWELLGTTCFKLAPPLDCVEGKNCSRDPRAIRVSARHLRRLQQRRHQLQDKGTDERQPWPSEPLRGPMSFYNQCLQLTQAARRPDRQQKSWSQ
ADAM10 inh: inhibitors of human ADAM10; inhibition, % at 7 µM; O14672; AID 720582; 370,000 compounds, 0.62% hits; recombinant ADAM10, EDANS/DABCYL FRET peptide cleavage, 3 h;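 active means inhibition above a per-campaign cutoff equal to the mean of compounds falling between control-based bounds plus 3 SD, cut at about 20% in these data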
GRIN3A LBD mod: modulates the human NR3A ligand-binding domain; NR3A LBD differential scanning fluorimetry, Tm shift; 0% = protein alone, 100% = glycine-bound protein; Tm shift relative to glycine control, % at 25 µM; 340,000 compounds, 2.5% hits;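 active means melting temperature shift of at least 10% of the positive control shift, at one fixed dose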
FAS-TE inh: FAS thioesterase (human) inhibition. P49327. recombinant FAS-TE, OMFH fluorogenic substrate, fluorescence endpoint. inhibition, % at 15 µM. 360,000 compounds, 0.67% hits;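 active means compounds whose normalised, plate-corrected inhibition of enzyme fluorescence in the single-dose primary screen is 50% or more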
ADAM10 confirm: human ADAM10 inhibition, confirmation | AID 743208 | shares compounds with ADAM10 inh | 2,100 compounds, 1% hits | ADAM10 QFRET peptide cleavage, EDANS fluorescence | inhibition, % at 6.95 µM;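 active means inhibition above about 20% chosen separately for each screening run, limit read from the data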
ADAM17 ctr: inhibits human ADAM17 in ADAM10 exosite counter-screen | shares compounds with ADAM10 inh | inhibition, % at 6.95 µM | ADAM17 QFRET peptide cleavage, EDANS fluorescence | 2,100 compounds, 0.5% hits;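 active means mean triplicate inhibition above the solvent-only control wells' mean plus 3 SD, cut at about 12% in these data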
ADAM10 ctr: counter-screen for ADAM17 exosite inhibitors: inhibitors of human ADAM10 | shares compounds with ADAM17 inh | recombinant ADAM10, EDANS/DABCYL FRET peptide cleavage, 3 h | inhibition, % at 6.95 µM | 2,900 compounds, 47% hits | AID 743256;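 active means mean inhibition over the triplicate runs exceeds the activity threshold set in the earlier primary screen, cut at about 20% in these data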
ADAM17 confirm: human ADAM17 inhibition, confirmation; 2,900 compounds, 65% hits; shares compounds with ADAM17 inh; recombinant ADAM17, EDANS/DABCYL QFRET peptide cleavage; inhibition, % at 6.95 µM;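 active means mean inhibition across replicates above the hit cutoff set in the primary screen, cut at about 8.5% in these data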
Each line names hits and unclear results; the compound was inactive in the other large screens (follow-up assays come after a bar, where shown). The list is not random: actives were taken first. Their share in the collection is about 4.3%.

CCC(CC)NC(=O)Nc1ccc(F)c(Cl)c1	none
CC(C)C(c1nnnn1Cc1ccccc1)N(Cc1ccco1)Cc1cccs1 (configuration not stated)	none
CCCCC[C@H](C)N1C[C@@H](COCc2ccccc2)Oc2cc(N3CCC[C@H]3C(N)=O)ccc2S1(=O)=O	ADAM17 inh 11, ADAM10 inh 22 (no result: GRIN3A LBD mod) | ADAM10 confirm inactive | ADAM17 ctr inactive | ADAM10 ctr 39 | ADAM17 confirm 23
O=C(NCCN1CCOCC1)c1ccc2c(c1)N(Cc1ccccc1)C(=O)CS2	none
CC(NS(=O)(=O)OCC(Cl)(Cl)Cl)c1ccc(C(C)(C)C)cc1 (configuration not stated)	ADAM17 inh 15, ADAM10 inh 31 | ADAM10 confirm inactive | ADAM17 ctr inactive | ADAM10 ctr 45 | ADAM17 confirm 22
COc1ccc(C2C3C(=O)N(Cc4ccccc4)C(=O)C3ON2c2ccccc2)c(OC)c1OC (configuration not stated)	ADAM17 inh 11, ADAM10 inh 21 | ADAM10 confirm inactive | ADAM17 ctr inactive | ADAM10 ctr 32 | ADAM17 confirm 17
CN1/C(=C/C(=O)C2CC2)C(C)(C)c2ccccc21	none
O=C(CNc1cccc(S(=O)(=O)N2CCCCC2)c1)Nc1ccc(C(F)(F)F)cc1	ADAM17 inh 10, ADAM10 inh 28 (no result: GRIN3A LBD mod) | ADAM10 confirm inactive | ADAM17 ctr inactive | ADAM10 ctr inactive | ADAM17 confirm inactive
O=S1(=O)c2ccccc2-c2c(nnn2Cc2ccccc2)CN1C1CC1	none (no result: GRIN3A LBD mod, FAS-TE inh)
CCOC(=O)CC[C@H]1CC[C@]2(CCCN(C3CCCCC3)C2)O1	none (no result: GRIN3A LBD mod, FAS-TE inh)
O=C(CCc1c[nH]c2ccccc12)OCc1ccc(Br)cc1	ADAM17 inh 12, ADAM10 inh 23 | ADAM10 confirm inactive | ADAM17 ctr inactive | ADAM10 ctr inactive | ADAM17 confirm 11
COc1c2c(cc3c1c(=O)c1ccccc1n3C)OCO2	none (no result: GRIN3A LBD mod, FAS-TE inh)
CCOc1ccc(-c2[nH]ncc2Oc2cccc(OC)c2)c(O)c1	ADAM17 inh 11, ADAM10 inh 24 | ADAM10 confirm inactive | ADAM17 ctr inactive | ADAM10 ctr 35 | ADAM17 confirm 20
C[C@@H]1CCCCO[C@@H](CN(C)C(=O)NC2CCCCC2)[C@@H](C)CN([C@H](C)CO)C(=O)c2cc(N(C)C)ccc2O1	none (no result: GRIN3A LBD mod, FAS-TE inh)
Cc1ccc(S(=O)(=O)c2nnn3c2nc(Nc2cccc(C)c2)c2ccccc23)cc1	none
Cc1onc(-c2ccccc2)c1C(=O)N/N=C/c1cccc(O)c1	none
COc1ccc(NS(=O)(=O)c2ccc3oc(SCc4ccc(F)cc4)nc3c2)cc1	ADAM17 inh 11, ADAM10 inh 25, GRIN3A LBD mod 13 | ADAM10 confirm inactive | ADAM17 ctr inactive | ADAM10 ctr 22 | ADAM17 confirm 12
CC(C)C[C@@H](CO)N(Cc1ccccc1)S(=O)(=O)N(Cc1ccccc1)[C@H](CO)CC(C)C	none (no result: ADAM17 inh, sPLA2-III inh, ADAM10 inh)
O=C(OCCOc1cccc(Cl)c1)C1CCN(S(=O)(=O)c2ccccc2)CC1	ADAM17 inh 8.6, ADAM10 inh 21.3 | ADAM10 confirm inactive | ADAM17 ctr inactive | ADAM10 ctr 21.2 | ADAM17 confirm 10.9

Screening data as filed in PubChem BioAssay.
